Assay results from the supplement of paper PMC11417369.
± gives the standard deviation of the averaged measurements. Over roughly 25,000 sequences, “ln(normalized median fluorescence intensity)” has its median near 10; the highest 2% begin near 12. The sample holds the highest values, similar sequences and a random draw of the others, so the mix is not that of the screen.

Each sequence was assayed on PfAP2-G AP2 domain (GST-tagged) (assay: gcPBM binding intensity (ln(normalized median fluorescence intensity)); higher = stronger DNA binding).
In short: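 Alexa488 anti-GST antibody, scanned at 488 nm, detected GST-tagged P. falciparum DNA-binding domains that had been expressed in E. coli and incubated for 1 h on an Agilent 4 × 180k array. The array carried primer-extended double-stranded 36-bp intergenic genomic probes and negative controls. Binding intensity is the highest Masliner-normalised natural-log median intensity across replicate spots of either orientation of each probe.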
For “ATATTTATATATAGTAGTACTTTCAATAATTTAAAT [XGTACX_site7276]”, the “gcPBM binding intensity (ln)” value was 11.4 ± 0.84. With “TATATTTTATATTAGTGTACAAATTTCATTTTTCAT [XGTACX_site2204]” the “gcPBM binding intensity (ln)” value was 11 ± 0.5. With “TTTTAAATTTAGTGTAGTACACTTTTTTCAAATATA [XGTACX_site4659]” the “gcPBM binding intensity (ln)” value was 11.7 ± 1.2. For “ATATGTTACTTTACATAAAGAAGAAGAAGAAGAAAA [CACACA_negctrl_site985]”, the “gcPBM binding intensity (ln)” value was 9.805 ± 0.064. In the case of “TCTTTTGAACAAATTTGTACGTATATAAAAATATTT [XGTACX_site6547]”, the “gcPBM binding intensity (ln)” value is reported as 11.4 ± 0.71. For “TATAATAAAATATTTTGTACGTATATTTTAATATTT [XGTACX_site2582]”, the “gcPBM binding intensity (ln)” value was 11.2 ± 0.72. “TTTTTGTTTGAACACTGTACGTATAAATATAAAAGT [XGTACX_site6476]” was tested, and the “gcPBM binding intensity (ln)” value was 11.7 ± 0.84. “ATATAAACATGTTTGTGTACGTAATATGAAAAATAA [XGTACX_site8157]” was tested, and the “gcPBM binding intensity (ln)” value was 11.7 ± 1. “TATAAAAAATTATGTTGTACGTAATATAAAATTTGT [XGTACX_site7122]” was tested, and the “gcPBM binding intensity (ln)” value was 11.4 ± 0.86. “TGTATGATTATGTTGTGTACGTAAAATATGAAAAAT [XGTACX_site1720]” was tested, and the “gcPBM binding intensity (ln)” value was 11.5 ± 0.89. With “TAAAATATAAGACACACACACATATATTTATATATC [CACACA_site6248]” the “gcPBM binding intensity (ln)” value was 9.96 ± 0.099. “AAAAAAAAAAAAAAAAGTACACAGTAGAATTAAATG [XGTACX_site1843]” was tested, and the “gcPBM binding intensity (ln)” value was 11.7 ± 0.92. In the case of “AAAAAAAAAATTAAAAGTACAGAAAATAAATAAATA [XGTACX_site7470]”, the “gcPBM binding intensity (ln)” value is reported as 11.4 ± 0.82. For “AAAGAATAATTAAATACACACATATTACAGTAAAAA [CACACA_site2450]”, the “gcPBM binding intensity (ln)” value was 10.03 ± 0.092. With “TTATGTACAATTTCTTCTTTCTTTTTTCCTAAAGAC [CACACA_negctrl_site1193]” the “gcPBM binding intensity (ln)” value was 11.1 ± 0.57. With “GGTCTTATTTTTAGTAGTACAAATATAATATACATA [XGTACX_site6483]” the “gcPBM binding intensity (ln)” value was 11.4 ± 0.83. With “AATAATTTAATACATACACACGTATATCTTTTTTTT [CACACA_site8632]” the “gcPBM binding intensity (ln)” value was 9.955 ± 0.078. In the case of “TAATTGTACGCCAATACACACAGAATTAAAATGTAG [CACACA_site4234]”, the “gcPBM binding intensity (ln)” value is reported as 11.6 ± 1.1. In the case of “TAATTGTACGCCAATACACACAGAATTAGAATGTAG [CACACA_site102]”, the “gcPBM binding intensity (ln)” value is reported as 11.8 ± 1.3. For “TAATTGTACGCCAATACACACAGAATTATAATGTAG [CACACA_site6201]”, the “gcPBM binding intensity (ln)” value was 11.5 ± 1. With “CAACATTTATATTTTACACACATCATTTAAGCGCTT [CACACA_site992]” the “gcPBM binding intensity (ln)” value was 10.09 ± 0.078. In the case of “ATCCTTTATTTTTTTTGTACATAAAAATAACTCGAG [XGTACX_site3885]”, the “gcPBM binding intensity (ln)” value is reported as 11.1 ± 0.62. In the case of “ATATGTATATTTTTGATGTGCTTTTATTTGGTTATT [CACACA_negctrl_site626]”, the “gcPBM binding intensity (ln)” value is reported as 10.01 ± 0.035. For “CATATACACGAACACACACACATATATATATATATA [CACACA_site4437]”, the “gcPBM binding intensity (ln)” value was 10.5 ± 0.68. In the case of “CCCCCCCACGGACACACACACATACATACCACATAT [CACACA_site5303]”, the “gcPBM binding intensity (ln)” value is reported as 11.7 ± 0.75. For “CCCCCCCACGAACACACACACATACATACCACATAT [CACACA_site7149]”, the “gcPBM binding intensity (ln)” value was 12 ± 1. “CCCCCCCACAGACACACACACATACATACCACATAT [CACACA_site2306]” was tested, and the “gcPBM binding intensity (ln)” value was 11.8 ± 0.76. In the case of “AACATATACACGAACACACACACATATATATATATA [CACACA_site502]”, the “gcPBM binding intensity (ln)” value is reported as 10.3 ± 0.26. With “TTCCCCCCCAGACACACACACACATACATACCACAT [CACACA_site2305]” the “gcPBM binding intensity (ln)” value was 11.8 ± 0.84. “TACATACACGGACACACACACATATATATATATATA [CACACA_site5883]” was tested, and the “gcPBM binding intensity (ln)” value was 11.3 ± 0.88. In the case of “TACAGACATACATACACACATACATACAGACATACA [CACACA_site1941]”, the “gcPBM binding intensity (ln)” value is reported as 10.1 ± 0.3. For “CACAGACACCCATACACACACATACCCATATATATA [CACACA_site5023]”, the “gcPBM binding intensity (ln)” value was 10.4 ± 0.26. With “CGCATACACGGACACACACACACATATATATATATA [CACACA_site4520]” the “gcPBM binding intensity (ln)” value was 11.3 ± 0.7. “TACATACACAGACACACACACATATATATATATATA [CACACA_site3557]” was tested, and the “gcPBM binding intensity (ln)” value was 10.2 ± 0.38. “CATACACCCAGACACACACACATATATATATATATA [CACACA_site634]” was tested, and the “gcPBM binding intensity (ln)” value was 10.3 ± 0.39. “AAATTAATGTATATGTGAAGCAAGGGATGCGGCAGA [CACACA_negctrl_site406]” was tested, and the “gcPBM binding intensity (ln)” value was 10.2 ± 0.12. For “GTACCTATTTCATACACACACACACCCAAACAAACA [CACACA_site976]”, the “gcPBM binding intensity (ln)” value was 10.7 ± 0.51. “ACATAATAAAAATAAATTCATAAGTAAATAAATAAA [TGCATGCA_negctrl_site186]” was tested, and the “gcPBM binding intensity (ln)” value was 9.88 ± 0.24. For “GTTTGTATAGGTTCATGTACAAAAAAAAAAAAAAAA [XGTACX_site537]”, the “gcPBM binding intensity (ln)” value was 11 ± 0.83. “TTGTTTAAGTCACGAACACACATATATCATCAATTT [CACACA_site986]” was tested, and the “gcPBM binding intensity (ln)” value was 10.11 ± 0.071. For “TTACTTATAAATAAATATACAAAAATGTTATATATA [XGTACX_negctrl_site223]”, the “gcPBM binding intensity (ln)” value was 9.625 ± 0.078. “CATACATACATACATACATGCATACATACATACATA [TGCATGCA_site218]” was tested, and the “gcPBM binding intensity (ln)” value was 10.5 ± 0.47. In the case of “AATTCTTTTTTCAACACACACACACCCGAAAATATA [CACACA_site3111]”, the “gcPBM binding intensity (ln)” value is reported as 10.3 ± 0.28. In the case of “CAAACCTATATACAAACATGCAATCCACATATTGGT [TGCATGCA_site756]”, the “gcPBM binding intensity (ln)” value is reported as 9.99 ± 0.13.
